The target of this experiment is Genome polyprotein (Poliovirus type 1 (strain Mahoney)) (UniProt P03300). Briefly: poliovirus RdRp elongation inhibitors, primary screen, biochemical, fluorescence polarization, total intensity (AID 588519). On z-score: compound at 16.7 µg/mL. Particulars: poliovirus polymerase elongation, stronger effect = lower value; for % elongation: compound at 16.7 µg/mL; for z-score: measured here: FP z-score. A general note: Fluorescence polarisation rises when a labelled molecule tumbles more slowly, as on binding a larger partner.

Setting [1] is: measured here: total intensity read-out.

The results in this text go back to PubChem BioAssay AID588519 (ICCB-Longwood Screening Facility, Harvard Medical School, 2011).

The whole screen tested about 150,000 compounds, of which about 1,000 (0.67%) were called active. No stated cut-off is given here; in the data, active means % elongation below about 90%; inactive means the rest, inconclusive results apart. Shown is part of a subset that was picked to be rich in actives.

Sequence of Genome polyprotein (Poliovirus type 1 (strain Mahoney)) (P03300 1749-2209 limits assumed): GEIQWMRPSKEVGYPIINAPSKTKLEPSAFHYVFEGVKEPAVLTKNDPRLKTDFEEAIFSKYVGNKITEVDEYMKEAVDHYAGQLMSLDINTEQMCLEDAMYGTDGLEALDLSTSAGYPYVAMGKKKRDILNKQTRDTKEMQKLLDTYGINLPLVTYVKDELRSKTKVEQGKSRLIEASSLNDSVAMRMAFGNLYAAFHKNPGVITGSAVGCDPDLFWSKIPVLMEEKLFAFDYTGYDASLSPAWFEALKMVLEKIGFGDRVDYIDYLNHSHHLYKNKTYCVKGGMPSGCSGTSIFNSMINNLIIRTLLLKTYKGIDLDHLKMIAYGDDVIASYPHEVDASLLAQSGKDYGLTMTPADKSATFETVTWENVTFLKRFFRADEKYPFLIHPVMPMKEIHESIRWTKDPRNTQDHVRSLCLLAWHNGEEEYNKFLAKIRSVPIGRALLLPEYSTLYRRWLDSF

For the compound `Cc1ccc(-n2cc[nH]c(=O)c2=O)cc1`, the % elongation is 103% (inactive) and the z-score stood at 0.3. In addition, the % elongation under setting [1] is 102%.
For `O=C(O)c1ccc2nc[nH]c2c1`, the % elongation was 100% (inactive) and the z-score stood at -0.4. The % elongation under setting [1] is 108%.
On to `CC(C)(C)CNC(=S)NN`, for which the % elongation is 98% (inactive) and the z-score was determined as -0.9. Also, the % elongation under setting [1] was 101%.
Take `CN(C)/N=C/C=C1\CCC/C(=C\C=N\N(C)C)C1=O`: the % elongation was 165% (inactive) and the z-score is 6.6. In addition, the % elongation under setting [1] was determined as 154%.
For `CCOC(=O)c1cnc2c(C)cc(Cl)cc2c1NCCc1ccc(OC)c(OC)c1`, the % elongation was 104% (inactive) and the z-score is -0.4. For the same compound, the % elongation under setting [1] stood at 104%.
Turning to `CC(C)(C)NCC(O)COc1c(Br)ccc2c1sc1nc3n(c(=O)c12)CCCCC3` (configuration not stated), the % elongation is 69% (active) and the z-score was -4.7. Besides, the % elongation under setting [1] was determined as 96%.
With `O=C(O)/C=C/c1ccc2c(c1)OCCO2`, the % elongation was 102% (inactive) and the z-score is 0.1. Also, the % elongation under setting [1] was found to be 99%.
Take `Cc1c(C=Nc2ccc(S(=O)(=O)N(C)C)cc2)c(O)n(C)c(=O)c1C#N`: the % elongation was 104% (inactive) and the z-score was 0.1. Besides, the % elongation under setting [1] is 114%.
Turning to `CCOc1ccc(OCC(=O)OC(C)C(=O)Nc2ncc(Cl)cc2Cl)cc1` (configuration not stated), the % elongation was 106% (inactive) and the z-score was 0.3. Besides, the % elongation under setting [1] amounted to 97%.
Consider `O=C1c2ccccc2C(=O)N1CC1OCc2ccccc2CO1`, for which the % elongation is 103% (inactive) and the z-score turned out to be 0.3. Besides, the % elongation under setting [1] worked out at 110%.
With `C#CCN1CCS(=O)(=O)CC1`, the % elongation is 100% (inactive) and the z-score came out at -0.3. Besides, the % elongation under setting [1] was 103%.
`O=c1c(Cl)c(NC2CC2)cnn1-c1ccccc1`: the % elongation was 102% (inactive) and the z-score is 0.2. Besides, the % elongation under setting [1] was found to be 103%.
Turning to `CC1CC(C)CN(C(=O)COC(=O)c2ccc(C#N)cc2)C1` (configuration not stated), the % elongation is 101% (inactive) and the z-score was determined as -0.2. In addition, under setting [1], the % elongation amounted to 102%.
Turning to `Cc1ccc(Cl)cc1NC(=O)C(C)n1nnc2sc(-c3ccccc3)cc2c1=O` (configuration not stated), the % elongation was 65% (active) and the z-score was -6.8. Also, the % elongation under setting [1] worked out at 65%.
Turning to `CCCC(Nc1cc(Cl)cc(Cl)c1)n1nnc2ccccc21` (configuration not stated), the % elongation is 104% (inactive) and the z-score turned out to be 0.1. Besides, the % elongation under setting [1] came to 110%.
As for `CC(=O)Oc1c[n+]([O-])n(-c2ccccc2)n1`, the % elongation is 97% (inactive) and the z-score was -0.6. In addition, the % elongation under setting [1] was 100%.
On to `CCSc1nsc(SCC)c1C(=O)O`, for which the % elongation was 88% (active) and the z-score is -1.5. For the same compound, the % elongation under setting [1] turned out to be 96%.
The matching figures for `CSc1nc(=O)n(Cc2ccccn2)c2c1CCC2`: 101% (inactive), 0.1 and 104%.
In the case of `O=C(CSc1nc2c(c(=O)[nH]1)CN(Cc1ccc(F)cc1)CC2)Nc1ccccc1Cl`, the % elongation is -15% (active) and the z-score was -8.9. The % elongation under setting [1] worked out at 19%.
For the compound `CCOC(=O)c1c(N)sc2c1CCCS2`, the % elongation is 64% (active) and the z-score was -3.9. Besides, under setting [1], the % elongation worked out at 74%.
With `CC(C)NC(=O)CCc1c[nH]c2ccccc12`, the % elongation is 62% (active) and the z-score is -4.7. The % elongation under setting [1] was found to be 68%.
For `COc1cc(C=Nc2c(C)n(C)n(-c3ccccc3)c2=O)ccc1OC(=O)c1ccco1`, the % elongation is 104% (inactive) and the z-score worked out at 0.5. Also, the % elongation under setting [1] amounted to 102%.
In the case of `CC(C)CCSc1nc2ncn(C)c2c(=O)[nH]1`, the % elongation was 104% (inactive) and the z-score is 0.4. Moreover, under setting [1], the % elongation was 108%.
For the compound `Cc1ccc2[nH]c(=O)c(CNCCCN(C)C)cc2c1`, the % elongation is 100% (inactive) and the z-score is -0.2. The % elongation under setting [1] is 102%.
For the compound `C=CCn1c(SCC#N)nc2c(c1=O)C1(CCCCC1)Cc1ccccc1-2`, the % elongation was 102% (inactive) and the z-score was 0.1. The % elongation under setting [1] worked out at 103%.
The matching figures for `O=C(CSc1ccc(Br)cc1)c1ccco1`: 97% (inactive), -0.9 and 89%.
For `O=C(CCc1ccccc1)NCC1COC2(CCCCC2)O1` (configuration not stated), the % elongation was 106% (inactive) and the z-score is 0.3. Moreover, the % elongation under setting [1] was 112%.
As to `COc1cc(OC)c(N(C)C(=O)c2ccc3c(=O)n4c(nc3c2)CCCCC4)cc1Cl`, the % elongation was 105% (inactive) and the z-score amounted to 0.9. The % elongation under setting [1] was 109%.
`CCn1c(=O)cc(O)c2ccccc21`: the % elongation was 115% (inactive) and the z-score is 1.3. In addition, the % elongation under setting [1] worked out at 123%.
As to `Cc1ccc2oc(=O)c3cc(C(=O)NC4CCCC4)sc3c2c1`, the % elongation was 104% (inactive) and the z-score turned out to be 0.9. Under setting [1], the % elongation worked out at 98%.
Turning to `O=C1c2ccccc2C(=O)C1c1ccc2ccccc2c1`, the % elongation was 93% (inactive) and the z-score worked out at -1.3. In addition, the % elongation under setting [1] was 92%.
For `CCN(CC)c1nc(C#N)nc(OC)n1`, the % elongation was 87% (active) and the z-score is -1.5. Besides, the % elongation under setting [1] amounted to 90%.
Consider `O=C1CCC(=O)N1C(c1ccccc1)c1ccccc1`, for which the % elongation was 104% (inactive) and the z-score turned out to be 0.6. Besides, the % elongation under setting [1] was found to be 103%.
As for `O=C(CNc1ccccc1N1CCCCC1)N1CCc2ccccc21`, the % elongation was 102% (inactive) and the z-score turned out to be 0.1. Under setting [1], the % elongation is 94%.
On to `S=C(c1ccc(-c2ccc(Cl)cc2)o1)N1CCN(c2ccccc2)CC1`, for which the % elongation is 63% (active) and the z-score is -4.2. Further, under setting [1], the % elongation was 70%.
As to `O=C1c2ccccc2C(=O)N1CCN1c2cccc3cccc(c23)S1(=O)=O`, the % elongation is 100% (inactive) and the z-score came to 0.1. Besides, the % elongation under setting [1] was found to be 101%.
Take `Cc1nc2ccccc2nc1OCC(=O)N(C1CCCCC1)C1CCCCC1`: the % elongation is 99% (inactive) and the z-score is -0.3. Moreover, the % elongation under setting [1] worked out at 97%.
With `C=C(C)CNC(=S)N1CCNCC1`, the % elongation is 99% (inactive) and the z-score worked out at 0.1. In addition, the % elongation under setting [1] was 105%.
The matching figures for `CCCC(=O)Nc1ccc(C(=O)CSc2nnc(Cc3ccccc3)o2)cc1`: 106% (inactive), 0.3 and 106%.
